The values below come from publication PMC7862700, “An all-to-all approach to the identification of sequence-specific readers for epigenetic DNA modifications on cytosine”.

Common to all, as to test: DAPPL (digital affinity profiling via proximity ligation, sequencing); 10 mM Tris-HCl pH 7.5, 50 mM NaCl, 1 mM DTT, 4% glycerol, room temperature, 30 min; GST-TFs on glutathione beads, 16-mer random dsDNA library, 0.1% formaldehyde crosslink after washing; high values mean tight binding
Common to all, as to conditions: protein: recombinant; tags: N-terminal GST; dsDNA, one strand shown

In assay [1] the target is T1, ELK1 (Homo sapiens, UniProt P19419 1-428).
T1 sequence: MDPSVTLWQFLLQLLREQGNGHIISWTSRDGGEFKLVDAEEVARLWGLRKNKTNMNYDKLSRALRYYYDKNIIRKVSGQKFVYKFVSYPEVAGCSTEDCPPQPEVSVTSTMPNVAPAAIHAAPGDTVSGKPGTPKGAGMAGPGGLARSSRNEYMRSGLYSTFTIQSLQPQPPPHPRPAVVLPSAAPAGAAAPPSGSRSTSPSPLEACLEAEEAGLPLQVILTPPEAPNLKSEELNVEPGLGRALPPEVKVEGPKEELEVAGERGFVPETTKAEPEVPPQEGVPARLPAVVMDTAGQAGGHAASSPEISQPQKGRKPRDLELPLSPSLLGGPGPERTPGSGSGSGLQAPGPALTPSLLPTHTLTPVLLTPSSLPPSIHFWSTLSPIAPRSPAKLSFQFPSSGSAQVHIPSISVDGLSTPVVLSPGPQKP
The essentials:
(§1)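 Sequencing on an Illumina NextSeq500 followed washing, crosslinking with 0.1% formaldehyde, proximity ligation (BsaI/T4 ligase, 1 h, 37 °C) and PCR amplification of pools that had been incubated for 30 min at room temperature with 200 nmole of a random double-stranded 16-mer DNA library in Tris/NaCl/DTT/glycerol buffer. Each pool held DNA-barcoded human transcription factors, expressed in yeast as GST fusions and captured on glutathione beads, plus a tag-only sample. Binding signal is a hexamer's read frequency for a factor divided by its frequency in the tag-only sample.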

The target in assay [2] is ELF1 (Homo sapiens, UniProt P32519 1-619). An outline of the steps:
as §1

Assay [3] has as its target SPIB (Homo sapiens, UniProt Q01892 1-262). The essentials: as §1
For assay [4], the target named is T2, ELK3 (Homo sapiens, UniProt P41970 1-407).
T2 sequence: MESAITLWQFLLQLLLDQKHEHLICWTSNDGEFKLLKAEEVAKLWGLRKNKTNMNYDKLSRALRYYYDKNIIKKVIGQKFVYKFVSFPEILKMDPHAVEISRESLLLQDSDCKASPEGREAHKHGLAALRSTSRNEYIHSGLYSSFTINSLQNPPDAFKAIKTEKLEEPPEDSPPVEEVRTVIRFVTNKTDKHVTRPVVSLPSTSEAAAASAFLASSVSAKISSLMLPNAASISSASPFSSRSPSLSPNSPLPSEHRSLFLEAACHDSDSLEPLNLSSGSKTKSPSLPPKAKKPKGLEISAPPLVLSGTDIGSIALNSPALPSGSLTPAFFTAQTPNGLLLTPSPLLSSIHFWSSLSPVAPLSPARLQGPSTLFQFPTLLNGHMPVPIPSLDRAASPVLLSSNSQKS
An outline of the steps: as §1

For assay [5], the target named is T3, SPIC (Homo sapiens, UniProt Q8N5J4 1-248).
T3 sequence: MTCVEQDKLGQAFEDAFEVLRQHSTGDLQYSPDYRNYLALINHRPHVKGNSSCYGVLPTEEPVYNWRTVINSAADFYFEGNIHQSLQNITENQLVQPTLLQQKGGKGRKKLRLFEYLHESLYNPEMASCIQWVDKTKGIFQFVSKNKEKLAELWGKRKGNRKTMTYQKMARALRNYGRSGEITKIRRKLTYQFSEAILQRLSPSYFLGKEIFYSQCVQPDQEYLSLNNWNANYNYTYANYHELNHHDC
An outline of the steps: as §1

Assay [6] addresses ELF4 (Homo sapiens, UniProt Q99607 1-663). An outline of the steps: as §1
The target in assay [7] is T4, ELK4 (Homo sapiens, UniProt P28324-2 1-405).
T4 sequence: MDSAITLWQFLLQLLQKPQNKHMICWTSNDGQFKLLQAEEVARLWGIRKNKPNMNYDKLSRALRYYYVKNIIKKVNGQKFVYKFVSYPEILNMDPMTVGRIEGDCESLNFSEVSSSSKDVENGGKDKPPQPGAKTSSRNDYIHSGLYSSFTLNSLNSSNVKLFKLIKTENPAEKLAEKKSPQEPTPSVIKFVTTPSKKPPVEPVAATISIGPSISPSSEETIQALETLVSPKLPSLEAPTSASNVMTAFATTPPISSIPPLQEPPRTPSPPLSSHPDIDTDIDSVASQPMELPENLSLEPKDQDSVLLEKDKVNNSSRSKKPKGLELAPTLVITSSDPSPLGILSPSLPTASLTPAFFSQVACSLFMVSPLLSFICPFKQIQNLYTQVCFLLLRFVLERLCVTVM
The essentials:
as §1

Assay [8] concerns the target T5, ELF3 (Homo sapiens, UniProt P78545 1-371).
T5 sequence: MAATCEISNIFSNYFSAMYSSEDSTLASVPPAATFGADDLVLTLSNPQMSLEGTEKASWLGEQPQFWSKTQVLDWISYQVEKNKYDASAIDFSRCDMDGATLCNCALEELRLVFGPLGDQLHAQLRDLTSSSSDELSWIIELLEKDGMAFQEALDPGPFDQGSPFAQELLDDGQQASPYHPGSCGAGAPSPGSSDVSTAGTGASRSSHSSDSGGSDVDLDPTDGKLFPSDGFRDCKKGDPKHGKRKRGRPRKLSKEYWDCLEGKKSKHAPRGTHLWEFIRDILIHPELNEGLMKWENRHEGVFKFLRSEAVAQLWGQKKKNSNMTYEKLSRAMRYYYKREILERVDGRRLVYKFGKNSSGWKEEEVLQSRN
An outline of the steps: as §1

Assay [9] has as its target T6, ERF (Homo sapiens, UniProt P50548 1-548).
T6 sequence: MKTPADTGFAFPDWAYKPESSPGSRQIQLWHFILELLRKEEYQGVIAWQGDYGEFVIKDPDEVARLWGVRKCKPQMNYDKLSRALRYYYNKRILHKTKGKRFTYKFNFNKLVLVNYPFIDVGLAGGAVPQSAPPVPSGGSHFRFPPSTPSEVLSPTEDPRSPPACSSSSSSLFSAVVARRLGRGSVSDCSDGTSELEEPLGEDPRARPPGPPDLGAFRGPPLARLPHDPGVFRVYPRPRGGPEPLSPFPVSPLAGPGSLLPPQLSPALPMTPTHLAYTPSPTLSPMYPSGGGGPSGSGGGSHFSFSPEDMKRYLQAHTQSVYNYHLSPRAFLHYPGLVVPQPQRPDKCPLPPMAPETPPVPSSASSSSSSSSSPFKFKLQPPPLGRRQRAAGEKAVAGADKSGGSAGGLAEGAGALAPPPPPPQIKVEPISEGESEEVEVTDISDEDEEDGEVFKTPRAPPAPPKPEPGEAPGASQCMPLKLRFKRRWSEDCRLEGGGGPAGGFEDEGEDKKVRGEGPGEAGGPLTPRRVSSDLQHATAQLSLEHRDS
An outline of the steps:
as §1

The target of assay [10] is T7, ETV3L (Homo sapiens, UniProt Q6ZN32 1-361).
T7 sequence: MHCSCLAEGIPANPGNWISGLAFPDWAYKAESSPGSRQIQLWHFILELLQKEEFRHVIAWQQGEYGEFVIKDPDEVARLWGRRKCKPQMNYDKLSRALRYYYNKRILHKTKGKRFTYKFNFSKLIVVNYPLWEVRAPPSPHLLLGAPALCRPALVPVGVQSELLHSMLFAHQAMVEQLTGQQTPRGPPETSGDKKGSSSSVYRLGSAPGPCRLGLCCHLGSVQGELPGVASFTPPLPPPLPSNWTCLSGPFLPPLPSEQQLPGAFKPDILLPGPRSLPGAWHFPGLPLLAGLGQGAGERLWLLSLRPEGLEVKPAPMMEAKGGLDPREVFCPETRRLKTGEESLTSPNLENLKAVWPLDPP
An outline of the steps:
as §1

Assay [11] concerns the target T8, ETS2 (Homo sapiens, UniProt P15036 1-469).
T8 sequence: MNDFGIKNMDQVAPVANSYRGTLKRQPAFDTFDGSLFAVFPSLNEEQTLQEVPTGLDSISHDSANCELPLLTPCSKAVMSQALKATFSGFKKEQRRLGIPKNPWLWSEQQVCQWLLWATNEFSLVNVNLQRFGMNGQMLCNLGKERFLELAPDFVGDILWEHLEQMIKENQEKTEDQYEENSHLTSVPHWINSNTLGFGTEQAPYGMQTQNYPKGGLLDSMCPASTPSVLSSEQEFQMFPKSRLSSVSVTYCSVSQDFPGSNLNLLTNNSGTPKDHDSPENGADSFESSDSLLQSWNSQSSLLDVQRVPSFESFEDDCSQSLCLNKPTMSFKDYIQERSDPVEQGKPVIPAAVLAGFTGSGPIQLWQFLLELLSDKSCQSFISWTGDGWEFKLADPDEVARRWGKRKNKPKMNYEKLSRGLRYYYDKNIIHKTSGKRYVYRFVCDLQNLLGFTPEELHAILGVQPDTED
An outline of the steps: as §1

For assay [12], the target named is T9, SPDEF (Homo sapiens, UniProt O95238 1-335).
T9 sequence: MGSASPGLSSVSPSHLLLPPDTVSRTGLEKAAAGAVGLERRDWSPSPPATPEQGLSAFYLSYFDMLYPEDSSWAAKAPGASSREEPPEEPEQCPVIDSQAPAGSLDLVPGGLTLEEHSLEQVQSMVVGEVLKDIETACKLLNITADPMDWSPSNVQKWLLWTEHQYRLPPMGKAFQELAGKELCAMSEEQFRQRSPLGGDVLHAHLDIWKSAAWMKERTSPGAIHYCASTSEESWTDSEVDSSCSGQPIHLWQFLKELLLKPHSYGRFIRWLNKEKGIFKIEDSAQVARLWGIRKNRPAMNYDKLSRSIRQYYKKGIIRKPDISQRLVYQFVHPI
An outline of the steps:
as §1

Assay [13] deals with T10, ETV7 (Homo sapiens, UniProt Q9Y603 1-341).
T10 sequence: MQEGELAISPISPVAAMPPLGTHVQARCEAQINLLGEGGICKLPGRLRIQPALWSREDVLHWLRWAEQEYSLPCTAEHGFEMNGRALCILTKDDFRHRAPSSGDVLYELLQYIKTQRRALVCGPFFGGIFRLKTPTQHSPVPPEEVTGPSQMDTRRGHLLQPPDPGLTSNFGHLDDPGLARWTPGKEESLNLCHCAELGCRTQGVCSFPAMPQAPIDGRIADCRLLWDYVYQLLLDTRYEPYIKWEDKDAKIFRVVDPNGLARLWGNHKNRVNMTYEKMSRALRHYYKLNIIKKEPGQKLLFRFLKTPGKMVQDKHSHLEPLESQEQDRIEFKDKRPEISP
An outline of the steps: as §1

Assay [14] addresses T11, ETV3 (Homo sapiens, UniProt P41162-2 1-143).
T11 sequence: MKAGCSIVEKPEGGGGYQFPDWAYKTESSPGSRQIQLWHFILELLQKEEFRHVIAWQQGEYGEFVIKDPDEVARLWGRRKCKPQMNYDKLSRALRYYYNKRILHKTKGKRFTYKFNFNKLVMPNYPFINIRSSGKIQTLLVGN
The essentials:
as §1

Sequence of ELF4 (Q99607 whole entry): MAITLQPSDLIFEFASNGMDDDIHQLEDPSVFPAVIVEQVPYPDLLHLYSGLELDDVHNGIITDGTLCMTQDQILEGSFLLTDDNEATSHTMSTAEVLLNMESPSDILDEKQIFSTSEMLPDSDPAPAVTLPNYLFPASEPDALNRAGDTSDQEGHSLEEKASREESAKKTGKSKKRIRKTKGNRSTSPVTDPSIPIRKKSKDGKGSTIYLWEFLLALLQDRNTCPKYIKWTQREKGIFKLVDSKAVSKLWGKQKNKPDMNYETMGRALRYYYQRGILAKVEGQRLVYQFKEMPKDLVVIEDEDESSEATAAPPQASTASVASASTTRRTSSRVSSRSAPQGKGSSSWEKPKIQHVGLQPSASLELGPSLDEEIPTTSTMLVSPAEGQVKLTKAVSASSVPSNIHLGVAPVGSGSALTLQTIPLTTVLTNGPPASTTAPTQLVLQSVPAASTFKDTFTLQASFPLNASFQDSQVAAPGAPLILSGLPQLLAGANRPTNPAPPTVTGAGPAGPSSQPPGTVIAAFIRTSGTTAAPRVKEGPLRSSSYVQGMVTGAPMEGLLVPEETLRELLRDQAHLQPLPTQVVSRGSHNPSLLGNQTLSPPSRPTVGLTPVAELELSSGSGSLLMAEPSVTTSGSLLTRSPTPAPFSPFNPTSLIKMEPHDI
Sequence of ELF1 (P32519 whole entry): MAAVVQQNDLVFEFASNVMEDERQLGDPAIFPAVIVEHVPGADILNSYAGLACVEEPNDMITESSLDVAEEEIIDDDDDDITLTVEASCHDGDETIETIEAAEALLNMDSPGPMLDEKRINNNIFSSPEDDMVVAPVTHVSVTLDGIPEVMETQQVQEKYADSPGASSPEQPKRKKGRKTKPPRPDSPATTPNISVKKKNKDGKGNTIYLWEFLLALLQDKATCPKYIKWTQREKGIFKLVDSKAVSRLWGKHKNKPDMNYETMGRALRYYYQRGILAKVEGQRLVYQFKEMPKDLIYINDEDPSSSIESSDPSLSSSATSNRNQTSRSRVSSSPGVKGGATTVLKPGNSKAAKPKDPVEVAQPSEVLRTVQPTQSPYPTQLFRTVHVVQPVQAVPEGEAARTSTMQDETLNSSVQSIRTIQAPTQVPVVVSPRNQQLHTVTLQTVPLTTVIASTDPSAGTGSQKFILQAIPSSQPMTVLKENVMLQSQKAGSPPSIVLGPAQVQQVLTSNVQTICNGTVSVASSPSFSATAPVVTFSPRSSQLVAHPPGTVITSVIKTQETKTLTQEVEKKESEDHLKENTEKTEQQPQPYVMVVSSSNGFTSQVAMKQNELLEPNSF
Sequence of SPIB (Q01892 whole entry): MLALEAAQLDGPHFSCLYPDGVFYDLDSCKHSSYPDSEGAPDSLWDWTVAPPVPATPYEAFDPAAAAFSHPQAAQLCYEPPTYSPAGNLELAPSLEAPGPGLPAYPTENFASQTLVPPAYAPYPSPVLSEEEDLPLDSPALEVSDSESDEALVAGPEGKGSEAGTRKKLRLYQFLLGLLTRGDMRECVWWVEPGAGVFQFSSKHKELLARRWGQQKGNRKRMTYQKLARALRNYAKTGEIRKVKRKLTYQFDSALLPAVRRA

Regarding GATCTA, the binding signal is 1.12 fold enrichment (6-mer frequency, TF over GST control) in assay [1]; 1.03 fold enrichment (6-mer frequency, TF over GST control) in assay [2]; 1.06 fold enrichment (6-mer frequency, TF over GST control) in [3]; 1.12 fold enrichment (6-mer frequency, TF over GST control) in assay [4]; 1.01 fold enrichment (6-mer frequency, TF over GST control) in assay [5]; 1.04 fold enrichment (6-mer frequency, TF over GST control) in assay [6]. In addition, the binding signal in assay [7] is 1.05 fold enrichment (6-mer frequency, TF over GST control); in [8], 1.07 fold enrichment (6-mer frequency, TF over GST control); in assay [9], 1.04 fold enrichment (6-mer frequency, TF over GST control); in assay [10] it was 1.03 fold enrichment (6-mer frequency, TF over GST control); in assay [11], 1.04 fold enrichment (6-mer frequency, TF over GST control); in [12], 1.1 fold enrichment (6-mer frequency, TF over GST control). Further, the binding signal is 1.1 fold enrichment (6-mer frequency, TF over GST control) in assay [13] and 1.04 fold enrichment (6-mer frequency, TF over GST control) in assay [14].
